From PubChem BioAssay
Where “and” joins values, the source holds several entries; their conditions need not be identical. Equal entries are not always repeated. Unmarked numbers belong to inactive results. The list shows a part of the results. Calls of active or inactive are those of the source.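 The calls were made as follows, unless noted: active = mean inhibition over three repeats above a set limit taken from the earlier primary screen (cut at about 37% in these data); inactive = the rest.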

Experiments:
[1] = reduced OD of T4-infected AddAB+ E. coli – absorbance, E. coli V3065, T4 phage, triplicate, AddAB inhibitor project, confirmation (AID 488942;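 active = mean inhibition above a set limit taken from the earlier primary screen, cut at about 13% in these data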;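 also: higher means less bacterial growth since AddAB block lets phage replicate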); conditions: E. coli V3065 expressing H. pylori AddAB, at 11.9 µM, active compounds read high, T4 phage with gene 2 nonsense mutations
[2] = reduced OD of phage-infected RecBCD+ V66 E. coli – absorbance, mutant T4 phage, counter-screen for AddAB inhibitor project (AID 488955;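 active = mean inhibition above the mean of solvent-only control wells plus 3 SD, cut at about 4% in these data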;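 also: optical density read after an 18 h incubation at 37 °C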); conditions: OD growth, at 11.9 µM, active compounds read high
[3] = bacterial growth inhibitors – absorbance, counter-screen for AddAB inhibitor project, confirmation (AID 488956; in the data active = inhibition above about 25%); conditions: bacterial viability, absorbance (AddAB counterscreen); at 11.9 µM; active compounds read high
[4] = reduced OD of V66 E. coli with T4 gene 2 phage – absorbance, RecBCD inhibitor project, confirmation (AID 651982;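 active = mean inhibition over triplicates exceeding the hit threshold derived in the original primary screen, cut at about 11% in these data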); conditions: E. coli V66 + T4 2- phage, growth OD; at 11.9 µM; active compounds read high
[5] = bacterial growth inhibition – absorbance, high throughput, counter-screen for RecBCD inhibitor project (AID 651983; in the data active = inhibition above about 20%;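 also: E. coli strain V66 grown with compound alone and no phage infection; 0% = bacteria with DMSO vehicle only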); conditions: E. coli viability, absorbance (OD) growth; at 11.9 µM; active compounds read high
[6] = reduced optical density, T4-challenged addAB+ bacteria – absorbance, E. coli V3065, T4 phage, counter-screen for RecBCD inhibitor project, confirmation (AID 651984;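 active = mean inhibition above the solvent-only control wells' mean plus 3 SD, cut at about 22% in these data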;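 also: higher means less bacterial growth from phage killing when AddAB is blocked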); conditions: E. coli expressing H. pylori AddAB + T4 phage, OD growth; at 11.9 µM; active compounds read high; gene 2 mutant T4, recBCD-deleted host
[7] = target: Serine protease HTRA1 (Homo sapiens) (UniProt Q92743); assay: confirming inhibition of human HTRA1 – biochemical, fluorescence polarization, confirmation (AID 540248); conditions: recombinant HTRA1, FP-rhodamine activity-based probe, at 5.96 µM, active compounds read high;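 also: 0% = HTRA1 with DMSO and 100% = wells lacking HTRA1; inhibitors block probe binding so polarization drops and inhibition rises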
[8] = target: Photoreceptor-specific nuclear receptor (Homo sapiens) (UniProt Q9Y5X4); assay: retest of NR2E3-NCOR disrupting agonists – cell-based, luminescence, CHO-S two-hybrid, confirmation (AID 624378;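 active = average inhibition above a cutoff equal to the mean inhibition of all tested compounds plus one SD, cut at about 70% in these data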;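 also: 0% = DMSO in NR2E3 cells and 100% = DMSO in cells lacking NR2E3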); conditions: CHO-S mammalian two-hybrid NR2E3-NCOR, luciferase luminescence; at 3.98 µM; active compounds read high
Chain of Photoreceptor-specific nuclear receptor (Homo sapiens) (Q9Y5X4 whole entry, looked up): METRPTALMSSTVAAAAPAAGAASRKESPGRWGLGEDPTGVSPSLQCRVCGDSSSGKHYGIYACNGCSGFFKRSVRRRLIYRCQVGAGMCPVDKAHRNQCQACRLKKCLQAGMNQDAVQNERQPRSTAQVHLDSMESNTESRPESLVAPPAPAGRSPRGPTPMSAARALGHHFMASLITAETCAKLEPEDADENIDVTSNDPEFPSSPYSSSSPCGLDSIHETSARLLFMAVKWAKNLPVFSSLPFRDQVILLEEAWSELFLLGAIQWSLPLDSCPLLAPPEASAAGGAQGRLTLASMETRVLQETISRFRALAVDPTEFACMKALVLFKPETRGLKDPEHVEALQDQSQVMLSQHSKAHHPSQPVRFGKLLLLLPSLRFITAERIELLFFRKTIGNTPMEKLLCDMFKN

[9] = nonselective effects on VP16 transactivation – cell-based, luminescence, CHO-S, high throughput, counter-screen for NR2E3 agonist project, confirmation (AID 624379;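 active = mean inhibition above a cutoff equal to the average over all tested compounds plus one standard deviation, cut at about 70% in these data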;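 also: 0% = DMSO with VP16-transfected cells and 100% = DMSO with cells lacking VP16; higher means less reporter light so more repression of VP16 activity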); conditions: CHO-S GAL4-VP16 luciferase reporter, at 3.98 µM, active compounds read high
[10] = system: transactivating tegument protein VP16 (Human herpesvirus 1); assay: compounds suppressing VP16-driven luciferase signal – cell-based, luminescence, single concentration, counter-screen for SRC2 inhibitor project (AID 652007; in the data active = inhibition above about 36%); conditions: cell-based VP16 transactivation luciferase reporter, at 8.9 µM, active compounds read high
[11] = target: Nuclear receptor coactivator 2 (Homo sapiens) (UniProt Q15596); assay: inhibition of GAL4-SRC2 driven luciferase expression – cell-based, luminescence, HEK293, triplicate, confirmation (AID 652008;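 active = mean inhibition above 46.5%, the solvent-only control mean plus 3 SD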;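 also: 0% = DMSO-treated cells and 100% = Gossypol at 36 µM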); conditions: HEK293 GAL4-SRC2 luciferase reporter, at 8.9 µM, active compounds read high
Chain of Nuclear receptor coactivator 2 (Homo sapiens) (Q15596 whole entry, looked up, the tested form may be a part): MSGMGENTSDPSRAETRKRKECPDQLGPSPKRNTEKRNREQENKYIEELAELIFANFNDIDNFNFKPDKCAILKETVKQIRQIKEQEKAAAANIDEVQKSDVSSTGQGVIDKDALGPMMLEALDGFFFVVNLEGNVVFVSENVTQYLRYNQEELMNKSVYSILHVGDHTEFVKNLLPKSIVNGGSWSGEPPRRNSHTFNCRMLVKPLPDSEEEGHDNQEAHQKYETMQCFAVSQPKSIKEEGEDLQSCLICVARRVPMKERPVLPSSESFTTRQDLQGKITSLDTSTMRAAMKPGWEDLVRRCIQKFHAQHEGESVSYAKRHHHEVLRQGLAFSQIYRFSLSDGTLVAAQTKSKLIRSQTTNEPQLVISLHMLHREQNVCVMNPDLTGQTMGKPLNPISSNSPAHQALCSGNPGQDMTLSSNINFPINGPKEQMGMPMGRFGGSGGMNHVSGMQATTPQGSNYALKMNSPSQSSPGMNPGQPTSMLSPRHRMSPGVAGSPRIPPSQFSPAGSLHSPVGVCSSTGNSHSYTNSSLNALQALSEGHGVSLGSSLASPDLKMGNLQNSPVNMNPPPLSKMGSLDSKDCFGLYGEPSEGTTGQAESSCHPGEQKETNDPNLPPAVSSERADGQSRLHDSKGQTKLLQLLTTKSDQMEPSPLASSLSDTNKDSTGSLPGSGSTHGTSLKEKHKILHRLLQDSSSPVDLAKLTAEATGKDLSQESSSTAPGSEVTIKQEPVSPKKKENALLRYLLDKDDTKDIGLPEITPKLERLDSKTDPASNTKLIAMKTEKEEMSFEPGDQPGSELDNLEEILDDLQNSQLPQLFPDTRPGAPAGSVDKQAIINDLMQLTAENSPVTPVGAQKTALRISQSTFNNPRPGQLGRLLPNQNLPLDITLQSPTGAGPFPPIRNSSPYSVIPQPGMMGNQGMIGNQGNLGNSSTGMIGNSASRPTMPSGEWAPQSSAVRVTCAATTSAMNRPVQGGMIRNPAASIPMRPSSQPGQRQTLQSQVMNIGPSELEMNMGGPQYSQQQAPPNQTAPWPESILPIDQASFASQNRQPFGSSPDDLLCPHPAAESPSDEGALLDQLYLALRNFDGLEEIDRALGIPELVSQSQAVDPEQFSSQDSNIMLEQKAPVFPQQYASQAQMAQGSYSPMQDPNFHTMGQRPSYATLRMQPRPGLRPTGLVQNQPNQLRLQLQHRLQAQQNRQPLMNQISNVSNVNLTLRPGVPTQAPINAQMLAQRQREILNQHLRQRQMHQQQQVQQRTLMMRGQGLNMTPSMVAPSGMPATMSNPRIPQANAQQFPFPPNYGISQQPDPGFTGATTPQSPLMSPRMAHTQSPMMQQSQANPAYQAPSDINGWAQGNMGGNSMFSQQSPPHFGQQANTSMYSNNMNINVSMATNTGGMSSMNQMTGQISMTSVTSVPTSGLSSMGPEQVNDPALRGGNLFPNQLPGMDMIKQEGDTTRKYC

[12] = VP16-driven transactivation reporter suppression – cell-based, luminescence, HEK293, counter-screen for COUP-TFII antagonist project (AID 687007; in the data active = inhibition above about 13%); conditions: HEK293 Gal4-VP16 luciferase reporter, at 8.5 µM, active compounds read high
[13] = target: COUP transcription factor 2 (Homo sapiens) (UniProt P24468); assay: retest of COUP-TFII reporter suppressors – cell-based, luciferase reporter, HEK293, triplicate, confirmation (AID 687008;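 active = mean inhibition over three repeats above a set limit taken from the earlier primary screen, cut at about 38% in these data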;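 also: 100% = cells given the luciferase reporter alone without the COUP-TF2 vector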); conditions: HEK293 NGFI-A luciferase reporter, luminescence; at 8.5 µM; active compounds read high
Chain of COUP transcription factor 2 (Homo sapiens) (P24468 whole entry, looked up): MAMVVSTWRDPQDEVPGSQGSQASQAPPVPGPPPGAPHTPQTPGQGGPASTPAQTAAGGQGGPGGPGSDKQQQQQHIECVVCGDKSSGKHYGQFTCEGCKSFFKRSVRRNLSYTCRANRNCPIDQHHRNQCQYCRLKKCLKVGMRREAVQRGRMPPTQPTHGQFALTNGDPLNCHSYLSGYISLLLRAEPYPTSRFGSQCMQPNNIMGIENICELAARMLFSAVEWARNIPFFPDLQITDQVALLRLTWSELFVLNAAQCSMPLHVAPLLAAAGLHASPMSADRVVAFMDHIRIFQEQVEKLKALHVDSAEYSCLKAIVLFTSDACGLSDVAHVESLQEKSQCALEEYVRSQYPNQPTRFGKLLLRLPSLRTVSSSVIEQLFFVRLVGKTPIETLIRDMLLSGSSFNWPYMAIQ

[14] = target: Toll-like receptor 9 (Homo sapiens) (UniProt Q9NR96); assay: disruptors of TLR9 binding to MyD88 – cell-based, CHO, BLA complementation, fluorescence, triplicate, confirmation (AID 540250;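 active = mean inhibition across three repeats above about 21% taken from the earlier screen, limit read from the data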;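 also: blue over green emission ratio reports constitutive TLR9 MyD88 association via BLA complementation; 0% = DMSO vehicle wells and 100% = clavulanate BLA inhibitor wells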); conditions: CCF4 FRET ratio, at 4.98 µM, active compounds read high
Chain of Toll-like receptor 9 (Homo sapiens) (Q9NR96 whole entry, looked up): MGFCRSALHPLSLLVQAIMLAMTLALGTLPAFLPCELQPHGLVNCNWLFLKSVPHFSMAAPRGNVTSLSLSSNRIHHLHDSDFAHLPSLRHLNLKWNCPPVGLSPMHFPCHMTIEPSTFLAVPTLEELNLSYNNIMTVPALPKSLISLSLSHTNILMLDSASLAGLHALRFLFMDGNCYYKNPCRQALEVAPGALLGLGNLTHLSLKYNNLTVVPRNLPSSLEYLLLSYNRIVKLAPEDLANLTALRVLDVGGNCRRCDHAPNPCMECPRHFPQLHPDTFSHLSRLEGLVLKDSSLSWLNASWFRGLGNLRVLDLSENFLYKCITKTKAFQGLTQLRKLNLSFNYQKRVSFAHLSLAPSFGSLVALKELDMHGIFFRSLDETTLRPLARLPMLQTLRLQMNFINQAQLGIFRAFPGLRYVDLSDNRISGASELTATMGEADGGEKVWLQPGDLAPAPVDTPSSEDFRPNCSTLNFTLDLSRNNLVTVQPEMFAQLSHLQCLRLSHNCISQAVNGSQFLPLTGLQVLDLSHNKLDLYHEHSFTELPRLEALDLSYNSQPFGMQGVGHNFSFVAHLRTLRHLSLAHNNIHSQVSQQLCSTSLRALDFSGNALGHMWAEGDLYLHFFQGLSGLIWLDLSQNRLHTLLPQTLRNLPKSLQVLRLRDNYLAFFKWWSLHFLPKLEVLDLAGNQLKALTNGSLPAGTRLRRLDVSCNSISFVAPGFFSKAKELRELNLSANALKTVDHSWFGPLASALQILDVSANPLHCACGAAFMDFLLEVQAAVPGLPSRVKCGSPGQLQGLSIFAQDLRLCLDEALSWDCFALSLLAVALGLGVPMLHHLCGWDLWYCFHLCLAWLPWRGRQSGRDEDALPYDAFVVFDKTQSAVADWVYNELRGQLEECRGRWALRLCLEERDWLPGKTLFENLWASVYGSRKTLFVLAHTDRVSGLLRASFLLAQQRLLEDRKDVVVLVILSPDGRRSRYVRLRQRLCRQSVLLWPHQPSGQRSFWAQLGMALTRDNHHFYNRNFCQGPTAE

[15] = BLA reporter readout interference – cell-based, fluorescence, artefact control for TLR9-MyD88 binding inhibitor project (AID 540251;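 active = mean inhibition above a 50% cutoff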;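 also: counterscreen of TLR9-MyD88 hits on CMV-driven BLA in CHO-K1 cells; 0% = DMSO alone and 100% = clavulanate blocking BLA; higher means less blue over green ratio so more BLA blockade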); conditions: CHO-BLA cells, CCF4 FRET ratio, at 4.98 µM, active compounds read high
[16] = CHO cell viability loss – luminescence, single concentration, cytotoxicity control for TLR9-MyD88 binding inhibitor project (AID 588336; in the data active = inhibition above about 11%); conditions: TLR9-MyD88 CHO cells cytotoxicity, at 4.98 µM, active compounds read high
[17] = target: Receptor-interacting serine/threonine-protein kinase 2 (Homo sapiens) (UniProt O43353); assay: inhibitors of RIPK2 association with NOD2 – fluorescence, CHO cells, BLA complementation, triplicate, confirmation (AID 624370;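 active = mean inhibition across replicates above a set limit taken from the earlier primary screen, cut at about 21% in these data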;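 also: 0% = DMSO-only wells and the high end = clavulanate BLA-blocked wells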); conditions: CCF4 FRET, at 4.98 µM, active compounds read high
Chain of Receptor-interacting serine/threonine-protein kinase 2 (Homo sapiens) (O43353 whole entry, looked up): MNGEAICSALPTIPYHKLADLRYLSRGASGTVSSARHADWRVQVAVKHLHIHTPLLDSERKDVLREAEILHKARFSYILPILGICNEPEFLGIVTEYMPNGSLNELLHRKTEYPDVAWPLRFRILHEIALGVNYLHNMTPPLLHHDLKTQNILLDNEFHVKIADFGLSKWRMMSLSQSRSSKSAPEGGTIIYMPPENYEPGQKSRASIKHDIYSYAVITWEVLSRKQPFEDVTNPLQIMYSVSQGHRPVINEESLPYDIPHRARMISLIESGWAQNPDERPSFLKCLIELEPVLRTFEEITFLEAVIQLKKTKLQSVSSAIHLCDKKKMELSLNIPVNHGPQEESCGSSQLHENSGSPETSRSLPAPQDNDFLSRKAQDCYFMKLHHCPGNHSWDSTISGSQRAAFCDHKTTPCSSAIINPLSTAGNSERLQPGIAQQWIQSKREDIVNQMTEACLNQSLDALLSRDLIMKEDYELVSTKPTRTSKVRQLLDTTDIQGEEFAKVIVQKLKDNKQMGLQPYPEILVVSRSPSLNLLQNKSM

[18] = BLA reporter readout interference – cell-based, CHO-K1 CMV-bla, CCF4 FRET, fluorescence, artefact control for NOD2-RIPK2 interaction inhibitor project, confirmation (AID 624371;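 active = mean inhibition above the low-control mean inhibition plus three low-control SD, cut at about 11% in these data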;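 also: 0% = DMSO only wells and 100% = clavulanate high control wells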); conditions: CCF4 FRET ratio, counterscreen, at 4.98 µM, active compounds read high
[19] = target: (Lyso)-N-acylphosphatidylethanolamine lipase (Mus musculus) (UniProt Q8VD66); assay: mouse ABHD4 hydrolase blockers, triplicate – biochemical, fluorescence polarization, confirmation (AID 720658;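 active = mean inhibition across replicates above the hit cutoff set in the primary screen, cut at about 30% in these data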;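 also: 0% = wild-type ABHD4 with DMSO and 100% = catalytically dead S159A mutant with DMSO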); conditions: purified mABHD4, FP-Rh probe fluorescence polarization; at 8.92 µM; active compounds read high
Chain of (Lyso)-N-acylphosphatidylethanolamine lipase (Mus musculus) (Q8VD66 whole entry, looked up): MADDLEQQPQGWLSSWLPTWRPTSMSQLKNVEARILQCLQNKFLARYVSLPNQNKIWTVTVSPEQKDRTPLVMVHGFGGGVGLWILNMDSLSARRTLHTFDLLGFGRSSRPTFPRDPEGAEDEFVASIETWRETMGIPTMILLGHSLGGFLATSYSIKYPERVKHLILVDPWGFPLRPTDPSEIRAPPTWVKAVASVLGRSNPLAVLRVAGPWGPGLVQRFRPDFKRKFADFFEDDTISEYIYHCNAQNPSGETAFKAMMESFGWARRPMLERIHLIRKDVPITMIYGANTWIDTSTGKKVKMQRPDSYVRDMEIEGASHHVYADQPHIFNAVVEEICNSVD

## CN1CCN(c2cc3c(cc2F)c(=O)c(C(=O)O)cn3CCF)CC1
[1]
  inhibition: 103% (active)
[2]
  inhibition: 102% (active)
[3]
  inhibition: 103% (active)
[4]
  inhibition: 103% (active)
[5]
  inhibition: 103% (active)
[6]
  inhibition: 102% (active)

## Cc1cccc(NC(=O)Cn2cc(C(=O)c3ccco3)c3ccccc32)c1
[1]
  inhibition: 14.9% (active)
[2]
  inhibition: 10.9% (active)
[3]
  inhibition: 11.8%
[4]
  inhibition: 6.82%
[5]
  inhibition: 11.3%
[6]
  inhibition: 7.23%

## Oc1c(CN2CCCC2)cc(COCc2ccccc2)c2cccnc12
[7]
  inhibition: 80% (active)

## CCOC(=O)c1ccc(NC(=O)Cn2cnc3cc(C)c(C)cc32)cc1
[1]
  inhibition: 24.2% (active)
[2]
  inhibition: 18.4% (active)
[3]
  inhibition: 21.4%
[8]
  inhibition: 96% (active)
[9]
  inhibition: 87.5% (active)
[4]
  inhibition: 13.5% (active)
[5]
  inhibition: 14.5%
[6]
  inhibition: 21.8% (active)
[10]
  inhibition: 19.5%
[11]
  inhibition: 36.7%
[12]
  inhibition: 8.87%
[13]
  inhibition: 62.9% (active)

## O=C(CCN1C(=O)c2ccccc2C1=O)NNC(=O)c1ccc(Cl)cc1Cl
[14]
  inhibition: -3.93%
[15]
  inhibition: -2.36%
[16]
  inhibition: 1.44%

## COc1ccc(-c2nc3cnccn3c2NC2CCCCC2)cc1-c1cccc(Cl)c1
[14]
  inhibition: 25.7% (active)
[15]
  inhibition: 29.5%
[16]
  inhibition: -0.82%
[17]
  inhibition: 39.6% (active) and 39.4% (active)
[18]
  inhibition: 49.6% (active) and 50.5% (active)

## O=C(CN1CCN(S(=O)(=O)c2cc(Cl)ccc2Cl)CC1)c1ccc(O)c(O)c1
[7]
  inhibition: 45.3% (active)

## COc1cccc(/C=N/Nc2ccc(S(=O)(=O)Nc3ccccc3C(=O)O)cc2[N+](=O)[O-])c1O
[7]
  inhibition: 25.5%
[19]
  inhibition: 67.4% (active)

## O=Nc1c(O)cc(O)c2ccccc12
[7]
  inhibition: 10.1%
[19]
  inhibition: 11.7%

## Cc1cccc(NC(=O)c2nc(S(=O)(=O)Cc3ccccc3)ncc2Cl)c1
[14]
  inhibition: 46.4% (active)
[15]
  inhibition: 43.2%
[16]
  inhibition: 97% (active)
[17]
  inhibition: 78.4% (active)
[18]
  inhibition: 43.9% (active)
[10]
  inhibition: 38.7% (active)
[11]
  inhibition: 44.1%

## COc1cnc(-c2ccccn2)nc1Oc1ccc(C(C)(C)C)cc1
[7]
  inhibition: 53.5% (active)
[8]
  inhibition: 28.4%
[9]
  inhibition: 13.6%

## Cc1cccc(CS(=O)(=O)c2ncc(Cl)c(C(=O)Nc3ccc(F)cc3)n2)c1
[14]
  inhibition: 38.1% (active)
[15]
  inhibition: 20.7%
[16]
  inhibition: 99.1% (active)
[17]
  inhibition: 82.9% (active)
[18]
  inhibition: 31.5% (active)
[10]
  inhibition: 69.8% (active)
[11]
  inhibition: 80.6% (active)
